In PubChem BioAssay AID504332 (National Center for Advancing Translational Sciences (NCATS), 2011):
Screen size: about 350,000 compounds; about 31,000 (8.9%) were called active. About 15% were inconclusive and are not listed. Many of the other results were omitted from the sample, so actives are more common in it than they were. Unmarked numbers belong to inactive results. The call rests on the fitted dose curve; in most records, active means well fitted inhibition curve with a large enough effect; inconclusive means small, poorly fitted or top-dose-only effect; inactive means no such curve, though single readings can be large or run the other way.

Target: Histone-lysine N-methyltransferase EHMT2 (Homo sapiens) (UniProt Q96KQ7)
Assay: qHTS Assay for Inhibitors of Histone Lysine Methyltransferase G9a; further: nearly all actives have a fitted effect of over 75% in size
Details: G9a H3K9 monomethylation, AlphaScreen, 2 h; series mostly up to 59 µM; activity, negative = inhibition: at the top concentration
Excerpt: Methylated lysines, on the N-terminal tails of histone proteins serve as epigenetic markers to recruit factors that can then modify local chromatin structure to lead to functional consequences. G9a and other members of the SUV39 family of the SET domain-containing superfamily of histone lysine methyltransferases (HMT) have been identified to specifically methylate Lys9 of histone H3 (H3K9). G9a catalyzes the mono- and di-methylation of H3K9 in mammalian euchromatic regions, where the resulting H3K9me2 is indicative of transcriptional repression. […] The inhibition of G9a will result in transcriptional activation and work synergistically with DNA methyltransferase and histone deacetylase inhibitors, to kill cancer cells. This qHTS assay for identification of G9a inhibitors is a chemiluminescence based AlphaScreen (PerkinElmer). Methylation of biotinylated-histone peptide is measured through specific antibody-based detection, in conjunction with streptavidin-coated donor and anti-IgG antibody-coated acceptor beads. The method is particularly well suited for detection of inhibitors acting by the desired histone peptide competitive mechanism and is applicable to testing other HMTs. Although AlphaScreen has significant advantages with its utility in a variety of epigenetic target assays, the primary screening data provided in this deposition should be used with caution due to the prevalence of screening artifacts. An AlphaScreen counterscreen is highly recommended to be run against any putative actives to eliminate non specific artifacts. Alternatively, one can use other AlphaScreen assays in PubChem to filter out promiscuous hits. Quinn et al. A chemiluminescence-based method for identification of histone lysine methyltransferase inhibitors. Mol Biosyst 6(5): 782-8. 2010. PMID: 20567762 [2] Baell,Holloway. New substructure filters for removal of pan assay interference compounds (PAINS) from screening libraries and for their exclusion in bioassays. J Med Chem. 53(7):2719-40. 2010. PMID: 20131845 NIH Molecular Libraries Probe Production Network [MLPCN] NIH Chemical Genomics Center [NCGC] Structural Genomics Consortium (SGC) NIH Grant: 5U54 MH084681-02
To each well of a 1,536w plate, 2ul of HMT enzyme (final 20nM) were added, using a nanoliter dispenser. The G9a- and GLP-inhibitor BIX-01294 (CID: 25150857) are used as an intraplate control, with a 16-point titration in duplicate. A Kalypsys pin-tool transferred 23nl of library compound solution in DMSO to each well. Following a 15 min incubation of enzyme with compounds at room temperature, 1ul mixture of b-H3K9 peptide substrate (final 500nM) and SAM cofactor (final 20uM) were added. Reactions were allowed to proceed at room temperature for 2 hours. Methylated b-H3K9 peptide product was detected with 0.5 ug/mL rabbit polyclonal anti-monomethyl histone H3K9 antibody (Abcam Inc., Cambridge, MA) and 20 ug/mL each streptavidin-coated donor and anti-rabbit IgG acceptor AlphaScreen beads. Antibody and beads were added in a 1ul dispense, for a final volume of 4ul, and plates were incubated, protected from the light, for 10 min at room temperature. Microplates were then read on an EnVision multilabel plate reader using the 1,536 plate HTS AlphaScreen aperture (excitation time 80 ms, measurement time 240 ms).
On the % scale 0 is the no-effect control and ±100 the full control effect; potency means the concentration at half of the fitted maximal effect.

Histone-lysine N-methyltransferase EHMT2 (Homo sapiens), sequence (Q96KQ7 913-1193 limits assumed): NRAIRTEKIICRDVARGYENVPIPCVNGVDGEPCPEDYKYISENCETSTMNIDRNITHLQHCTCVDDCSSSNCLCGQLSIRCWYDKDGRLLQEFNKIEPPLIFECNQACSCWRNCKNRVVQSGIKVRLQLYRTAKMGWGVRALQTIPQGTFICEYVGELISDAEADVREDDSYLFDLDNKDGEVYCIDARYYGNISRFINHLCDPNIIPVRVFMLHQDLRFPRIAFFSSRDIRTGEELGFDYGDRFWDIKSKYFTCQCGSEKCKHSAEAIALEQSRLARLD

| SMILES | activity, negative = inhibition | Potency |
| --- | --- | --- |
| COc1ccc(Cc2nnc(NC(=O)Cc3cccs3)s2)cc1 |  | 39.8 µM (active) |
| CC1(C)CC(=O)C=C(c2ccc3ncccc3c2)C1 | 6.31% [at 2.33 µM] |  |
| CCCCn1c(N)c(N(CC(C)C)C(=O)c2ccc(-n3c(C)ccc3C)cc2)c(=O)[nH]c1=O |  | 56.2 µM (active) |
| O=C(CCC(=O)N1CCN(S(=O)(=O)c2ccccc2)CC1)NC1CCCc2ccccc21 (centres undefined) | 11.3% |  |
| Cc1nn(C(C)C(=O)NCCc2ccccc2)c(=O)c2c1sc1ccccc12 (centres undefined) | 6.6% |  |
| CCOC(=O)c1ccc(NC(=O)c2nc(SCc3ccc(F)cc3)ncc2Cl)cc1 | -19.1% |  |
| CCN(CC(=O)NCc1ccc(Cl)cc1)C(=O)c1c(C)noc1C | -126% [at 12.7 µM] |  |
| COc1ccc(-c2nc3sc(CCNC(=O)C(C)(C)C)c(C)n3n2)cc1 | 2.38% |  |
| COC(=O)c1ccc(Sc2ccc(F)cc2)c(N)c1 |  | 28.2 µM (active) |
| Cc1ccc(S(=O)(=O)N2CCN(C(=O)CSc3cc(C)ccc3C)CC2)c(C)c1 | 39.7% [at 102 µM] |  |
| Cc1cc(C(=O)CCC(=O)NNC(=O)c2ccccc2O)c(C)s1 | 16.4% [at 102 µM] |  |
| Cc1ccc([C@@H]2CC=C(C(=O)O)[C@H](c3cccc(Cl)c3)N2S(=O)(=O)c2ccc(C)cc2)cc1 | 3.76% [at 2.33 µM] |  |
| Nc1ccc(-c2nnc(-c3ccc(-c4ccccc4)cc3)o2)cc1 |  | 7.08 µM (active) |
| CCc1ccc(-n2nnc(-c3nc(-c4ccccc4)no3)c2C)cc1 | 6.71% |  |
| Cc1ccc(Cl)cc1N(C)C(=O)C1CCCN(c2ncnc3onc(-c4ccc(F)cc4)c23)C1 (centres undefined) | -6.61% |  |
| Cn1c(SCC(=O)N2CCOCC2)nnc1-c1ccc(NC(=O)c2ccccc2F)cc1 |  | 50.1 µM (active) |
| COc1ccc(-c2cc(C(=O)N(C)Cc3ccccc3)c3ccccc3n2)cc1 | 18.4% [at 102 µM] |  |
| N#Cc1c(NC(=O)c2ccc(N3CCOCC3)c([N+](=O)[O-])c2)sc2c1CCCC2 | 24.3% |  |
| Cc1cc(C)c2nc(SCC(=O)N(C)C3CCS(=O)(=O)C3)cc(C)c2c1 (centres undefined) |  | 44.7 µM (active) |
| CC(=O)Nc1ccc(NC(=O)CSc2nnnn2-c2ccccc2F)cc1 | 12.9% [at 102 µM] |  |
| Cc1ccc(-c2cc(C(=O)N/N=C/C=C/c3ccco3)c3ccccc3n2)cc1C |  | 44.7 µM (active) |
| CCCCSc1ncnc2c1sc1nc(N3CCOCC3)c3c(c12)CCCC3 | -8.07% |  |
| CCOc1cc2[nH]c(=S)n(Cc3ccc(C(=O)N4CCN(C)CC4)cc3)c(=O)c2cc1OCC | 4.55% [at 102 µM] |  |
| NS(=O)(=O)c1ccc(CNC(=O)c2cccc(Oc3ccccc3)c2)cc1 | 12% [at 102 µM] |  |
| O=C(Nc1ccc(-c2csc(Nc3cccc(C(F)(F)F)c3)n2)cc1)c1cccc(C(F)(F)F)c1 | -6.74% [at 12.7 µM] |  |

| SMILES | activity, negative = inhibition | Potency |
| --- | --- | --- |
| CCOc1ccccc1C(=O)NCc1ccc2c(c1)CCN2C(=O)c1ccc(F)cc1 | -0.689% |  |
| COc1ccc(CCNS(=O)(=O)c2cc(-c3cc(C)no3)ccc2C)cc1OC | 4.88% |  |
| COc1ccc(N2C(=O)CC(SC(C)C)C2=O)cc1 (centres undefined) | -27.2% [at 102 µM] |  |
| O=C(CCCCO)c1ccc(O)c(Cl)c1 | 1.29% [at 2.33 µM] |  |
| CC1CN(C(=O)COC(=O)c2cccc(NS(=O)(=O)c3ccccc3)c2)CC(C)O1 (centres undefined) | 3.95% [at 0.501 µM] |  |
| CN(C)c1nc(=Nc2cccc(Cl)c2)ss1 |  | 6.31 µM (active) |
| Fc1ccc(-c2ccc(-c3nn4c(-c5ccco5)nnc4s3)o2)cc1 |  | 15.8 µM (active) |
| Cc1ccccc1CN1CCC(CNC(=O)c2c(C)oc3ncnc(N4CCCCC4)c23)CC1 | -14.7% |  |
| CCn1cc2nc(SCc3ccccc3Cl)n(CCc3ccccc3)c(=O)c2n1 | -9.1% |  |
| CSc1ccccc1C(=O)OCC(=O)N1CCN(C(C)=O)CC1 | -3.84% [at 12.7 µM] |  |
| COc1ccc(C(C)NC(=O)C2CCCC2)cc1 (centres undefined) | 49.3% [at 102 µM] |  |
| CC(OC(=O)c1ccccc1NCCO)C(=O)Nc1ccnn1C(C)C (centres undefined) | -12.9% [at 12.7 µM] |  |
| CCCn1nc(NC(=O)C(C)C)c2cc3cc(OC)ccc3nc21 | 7.96% [at 102 µM] |  |
| CN1CCN(c2ccc(NC(=O)c3ccccc3)cc2)CC1 | -20.6% [at 102 µM] |  |
| NC(=O)Cc1ccc2c(c1)[nH]c1ccccc12 | 15.3% [at 102 µM] |  |
| CC(=O)Nc1ccc(NC(=O)CSc2nnc(C3CC3)n2-c2ccccc2)cc1 | 5.42% [at 2.33 µM] |  |
| Fc1cc(F)c2nc(Nc3nc4c(F)cccc4s3)sc2c1 | -39.4% |  |
| Cc1c(NC(=O)c2cc(=O)c3ccccc3o2)c(=O)n(-c2ccccc2)n1C | 2.29% |  |
| CCc1nnc(NC(=O)/C=C/c2ccc(C)o2)s1 | -7.08% |  |
| Cc1ccc(C2NC(C(=O)O)CS2)cc1 (centres undefined) |  | 31.6 µM (active) |
| Cc1cc(=O)n2nc(N3CCCC(C(=O)NCc4cccc(Cl)c4)C3)sc2n1 (centres undefined) | 14.8% [at 102 µM] |  |
| CC1(C)O[C@@H]2[C@H](O1)[C@@H](COS(=O)(=O)O)O[C@H]2n1ccc(=O)[nH]c1=O | 2.02% [at 2.33 µM] |  |
| O=C(CSc1ncc(-c2ccccc2)[nH]1)Nc1ccc(F)cc1F | -35.1% |  |
| CN(C)c1ccc(C2Nc3ccccc3C(=O)N2NS(=O)(=O)c2ccccc2)cc1 (centres undefined) |  | 39.8 µM (active) |
